In PubChem BioAssay AID1429 (The Scripps Research Institute Molecular Screening Center, 2008):
The list shows a part of the results. Activity calls are given as the source filed them.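 How the source made its calls: active means inhibition above the hit threshold that was computed for the earlier primary screen (cut at about 30% in these data); inactive means the rest.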

Molecular target: Sphingosine 1-phosphate receptor 3 (Homo sapiens) (UniProt Q99500)
Assay: S1P3 receptor antagonists, retest, confirmation, cell-based (AID 1429);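 further: 0% = S1P-stimulated wells and 100% = unstimulated DMSO-only wells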
Conditions: CHO S1P3 NFAT-BLA reporter, FRET, antagonist mode; at 4.98 µM; active compounds read high

Sequence of Sphingosine 1-phosphate receptor 3 (Homo sapiens) (Q99500 whole entry, looked up): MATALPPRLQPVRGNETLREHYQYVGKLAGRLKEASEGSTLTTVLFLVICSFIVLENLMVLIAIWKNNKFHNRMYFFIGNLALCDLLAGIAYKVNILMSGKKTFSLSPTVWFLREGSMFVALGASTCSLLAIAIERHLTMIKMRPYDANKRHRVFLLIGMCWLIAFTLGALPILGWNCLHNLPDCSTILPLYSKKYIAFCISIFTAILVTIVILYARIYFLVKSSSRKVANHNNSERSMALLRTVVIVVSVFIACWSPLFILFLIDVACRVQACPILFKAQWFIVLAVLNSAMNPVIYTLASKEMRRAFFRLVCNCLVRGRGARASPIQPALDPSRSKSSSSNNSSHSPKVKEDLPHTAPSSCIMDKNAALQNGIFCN

Row | SMILES | inhibition
1 | CCN1/C(=C\c2ccc3ccccc3[n+]2CC)Sc2cc(C)ccc21 | 10.8% (inactive)
2 | CC(C)Oc1ccccc1C(=O)NC(CO)C(=O)O (stereo not given) | -23.6% (inactive)
3 | S=C(NCCc1ccccc1)NCC1CCCO1 (stereo not given) | -4.63% (inactive)
4 | CCOC(=O)C1=C(C)N=C2c3ccccc3C(=O)C2C1c1ccc(Br)cc1 (stereo not given) | 77.8% (active)
5 | O=C(N/N=C/c1coc2ccccc2c1=O)c1cc2ccccc2o1 | -18.6% (inactive)
6 | CSc1ccc(CN(C)CC(=O)NCc2ccc(F)cc2)cc1 | -9.96% (inactive)
7 | CC(=O)c1c(C)[nH]c(C(=O)COC(=O)c2cccc(S(=O)(=O)N(C)c3ccccc3)c2)c1C | 10.9% (inactive)
8 | Cc1ccc(NC(=O)CN(C)CC(=O)Nc2cccc(F)c2)cc1[N+](=O)[O-] | 12.6% (inactive)
9 | CC[C@H]1CN2CCc3cc(OC)c(OC)cc3[C@@H]2C[C@@H]1C[C@H]1NCCc2cc(OC)c(OC)cc21 | 109% (active)
10 | Nc1c(C(=O)c2cccs2)sc2nsc(SCCN3CCCCC3)c12 | 18.8% (inactive)
